Test results from PubChem BioAssay (NCI).
This is part of a sample that, as a whole, favours compounds with a hit. Of some 83,000 tested, about 20% had one in any assay.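 Single-dose data. Exposure time 48 hours. Values below 10 considered active.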 Calls of active or inactive are those of the source.

tested on: OVCAR-5 ovarian; assay: NCI-60 one-dose screen, 48 h (100 = growth as untreated, 0 = no growth, -100 = all killed); conditions: 10 µM unless noted

Structure (SMILES)	growth
COc1ccc2c(c1)OC13Oc4cc(OC)ccc4C=C1CCCCC3=C2	104% (inactive)
C/C(=N/Nc1nc2ccccc2n1C)c1ccccn1	35.3% (inactive)
Cc1nc2sc(C(=O)Nc3cccc4ccccc34)c(N)c2cc1C(C)O (configuration not stated)	40.7% (inactive)
N#Cc1c(-c2ccc(F)cc2)c(C#N)c2c(C#N)c(N)nn2c1N	96.1% (inactive)
CCOc1ccc(C2N(c3cc(OC)c(OC)c(OC)c3)C(=O)C2(F)F)cc1 (configuration not stated)	66.5% (inactive)
CCOc1ccccc1C(=O)/C=C/c1cc2ccccc2[nH]c1=O	5.93% (active)
Cc1ccc(C2=N[C@H]3CCC[C@@H]3N(c3ccccc3)C(C(Cl)Cl)=N2)cc1	91.3% (inactive)
COc1cc(/C=C/CO)cc(OC)c1O[C@@H]1O[C@H](CO)[C@@H](O)[C@H](O)[C@H]1O	92.4% (inactive)
COc1ccc(C(=S)c2cc(OC)c(OC)c(OC)c2)cc1OC(=O)CCl	66.9% (inactive)
O=C1CCC23OC(c4ccccc4N12)C(O)C(O)C3O (configuration not stated)	110% (inactive)
COc1cc(/C=C/C(=O)c2cccs2)ccc1OCc1ccc(Cl)nc1	88.9% (inactive)
O=c1c2ccccc2oc2ccc(OCCCCCN3CCCCCC3)cc12	92% (inactive)
C=C1C(=O)O[C@H]2[C@H]1CC/C(COC(=O)NCC(=O)Nc1ccc(OC)c(C(N)=O)c1O)=C\CC[C@@]1(C)O[C@@H]21	102% (inactive)
COc1ccc(-c2[nH]c3ccccc3c2C=C(C#N)C#N)cc1	26.7% (inactive)
COC(=O)/C=C/c1cc(OC(C)=O)c2c(c1)C(C(=O)OC)C(c1ccc(OC(C)=O)c(OC(C)=O)c1)O2 (configuration not stated)	50.5% (inactive)
Nc1cc(N)c(S(=O)(=O)O)cc1N=Nc1cc([N+](=O)[O-])ccc1O	108% (inactive)
CC1CCN(CCCCCOc2ccc3oc4ccccc4c(=O)c3c2)CC1	88.4% (inactive)
CCOC(=O)C1=C(C)n2nc(CC#N)c(C#N)c2NC1c1ccc(Cl)cc1 (configuration not stated)	103% (inactive)
Cc1cccc(C)c1NCc1nnc(-c2ccco2)o1	99.8% (inactive)

Structure (SMILES)	growth
COC(=O)/C=C1\SC(=Nc2cccc(Cl)c2)N(CCc2c[nH]c3ccccc23)C1=O	73.6% (inactive)
COc1ccc(C(C)c2cc(OC)c(OC)c(OC)c2)cc1 (configuration not stated)	50.3% (inactive)
CCO/C=N/S(=O)(=O)c1cc2c(cc1Cl)NC=NS2(=O)=O	112% (inactive)
COc1ccc([C@H]2[C@@H](F)C(=O)N2c2cc(OC)c(OC)c(OC)c2)cc1F	43.6% (inactive)
O=C(CN1N=C(c2ccc(F)cc2)CCC1=O)Nc1nccs1	107% (inactive)
Nc1cc(N)nc(SCC(=O)O)n1	107% (inactive)
CCOC(=O)NCCc1nc2c([nH]1)c(=O)n(C)c(=O)n2C	90.3% (inactive)
CC1(c2ccccc2Cl)NC(=O)NC1=O (configuration not stated)	106% (inactive)
C=C1C(=O)O[C@H]2[C@H]1CC/C(COC(=O)n1ccnc1)=C\CC[C@@]1(C)O[C@@H]21	117% (inactive)
COc1ccccc1-c1ccc2nc(NC(=O)Nc3cc(C(F)(F)F)cc(C(F)(F)F)c3)sc2c1	20.5% (inactive)
O=C1NC(SCc2ccc(F)cc2)=N/C1=C/c1cccc(OCc2ccc(Cl)cc2)c1	66.1% (inactive)
O=C(CCc1nnc2sc(OCc3ccccc3)nn12)c1nc2ccc([N+](=O)[O-])cc2[nH]1	103% (inactive)
Nc1c(C(=O)Nc2ccccn2)sc2nc3c(cc12)CCCC3	77.6% (inactive)
Cc1nnc(/N=C2\NC(=O)/C(=C/c3ccsc3)S2)s1	107% (inactive)
Cc1cc(Nc2nc(SCc3ccc(C(=O)Nc4ccc(F)cc4N)cc3)nn3cccc23)n[nH]1	52.3% (inactive)
Oc1c(CCl)cc(Cl)cc1Cc1cc(Cl)cc(Cc2cc(Cl)cc(CCl)c2O)c1O	79.8% (inactive)
COc1ccc(C2N(c3cc(OC)c(OC)c(OC)c3)C(=O)C2(F)F)cc1F (configuration not stated)	78.7% (inactive)
COc1cc2c(cc1OC)C(Sc1ccc(Cl)cc1)c1c(nc(N)c(C#N)c1N)O2 (configuration not stated)	10.8% (inactive)
